Sampled rows, rich in hits. Any-hit rate of the full collection: about 2.5%.
L3MBTL1 inh: L3MBTL1 (human) inhibition | Q9Y468 | AlphaScreen L3MBTL1–H3K9me1 peptide binding | Potency, µM (highest dose often 57.1 µM), for the others: at the highest dose activity, negative = inhibition, most hits filed as inhibitors | actives 0.66% (n = 230,000) | AID 485360; further: on the % scale 0 is the no-effect control and ±100 the full control effect; nearly all actives have a fitted effect of over 60% in size
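L3MBTL1 50 nM + b-AHA-H3(1-15)K9me1 75 nM, 30 min RT; compound added, 30 min RT; streptavidin donor/Ni-chelate acceptor beads 10 ug/mL each final, 30 min RT dark; AlphaScreen read.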
Pol kappa inh: inhibitors of human DNA polymerase kappa | Q9UBT6 | purified Pol kappa, fluorescent DNA synthesis assay, 10 min | Potency, µM (titrated, usually from 107 µM), for inactives: top-dose activity, negative = inhibition, most hits filed as inhibitors | actives 0.53% (n = 400,000); further: on the % scale 0 is the no-effect control and ±100 the full control effect
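Enzyme at 10 nM met test compounds for 15 min at room temperature. Substrate addition (50 nM final) began the reaction, which was monitored by fluorescence at 0 and 10 min.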
POLB inh: inhibitors of human DNA polymerase beta. actives 1.3% (n = 340,000). P06746. Potency, µM (highest dose often 114 µM), for the others: at the top dose activity change, negative = inhibition, hits mostly inhibitors. AID 485314. Pol beta primer extension/strand displacement, fluorescence kinetic; further: on the % scale 0 is the no-effect control and ±100 the full control effect
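Enzyme-only controls used 10 nM Pol beta; buffer lacking enzyme served as negative control. Compound preincubated 15 min, then 50 nM substrate added; 0 and 10 min reads at room temperature.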
POLI inh: inhibitors of human DNA polymerase iota; Q9UNA4; Pol iota fluorescent replication assay, 10 min; Potency, µM (titrated, usually from 115 µM), for the others: at the highest dose activity, negative = inhibition, most hits filed as inhibitors; actives 1% (n = 390,000)
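Pol iota at 10 nM preincubated 15 min with compounds at room temperature; reaction started with fluorescent substrate, 50 nM final. Fluorescence read kinetically at 0 and 10 min; buffer-only wells as negative control.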
Pol eta inh: blocks human DNA polymerase eta activity; Q9Y253; recombinant Pol eta, fluorescent DNA replication assay; Potency, µM (series often up to 114 µM), for inactives: at the top dose activity change, negative = inhibition, actives largely listed as inhibitors; actives 1.2% (n = 390,000); AID 588591; further: on the % scale 0 is the no-effect control and ±100 the full control effect
Target sequence (Q9Y253 whole entry, looked up): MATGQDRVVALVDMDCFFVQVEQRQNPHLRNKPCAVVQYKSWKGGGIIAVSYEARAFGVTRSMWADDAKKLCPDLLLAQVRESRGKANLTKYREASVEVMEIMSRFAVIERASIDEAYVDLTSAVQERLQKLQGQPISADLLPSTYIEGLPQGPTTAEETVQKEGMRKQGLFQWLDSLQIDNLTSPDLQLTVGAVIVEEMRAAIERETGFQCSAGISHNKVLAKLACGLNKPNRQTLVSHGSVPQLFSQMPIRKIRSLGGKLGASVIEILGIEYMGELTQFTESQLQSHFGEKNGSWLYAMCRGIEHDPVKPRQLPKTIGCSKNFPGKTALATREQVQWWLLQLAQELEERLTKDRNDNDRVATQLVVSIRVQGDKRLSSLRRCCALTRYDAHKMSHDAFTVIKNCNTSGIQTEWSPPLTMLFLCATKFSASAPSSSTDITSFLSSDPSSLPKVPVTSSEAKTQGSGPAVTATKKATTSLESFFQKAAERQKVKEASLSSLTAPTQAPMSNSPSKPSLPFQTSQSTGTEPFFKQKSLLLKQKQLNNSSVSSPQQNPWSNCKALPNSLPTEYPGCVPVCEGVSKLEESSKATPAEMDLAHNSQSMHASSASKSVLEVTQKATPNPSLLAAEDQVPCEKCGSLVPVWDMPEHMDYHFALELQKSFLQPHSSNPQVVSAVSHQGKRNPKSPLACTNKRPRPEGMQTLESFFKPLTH
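Pol eta (10 nM) was preincubated with compounds for 15 min at room temperature, after which fluorescent replication substrate (50 nM final) was added to start the reaction. Fluorescence was read kinetically at 0 and 10 min.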
APE1 inh: APE1 (human) endonuclease inhibition; actives 0.35% (n = 350,000); recombinant APE1, TAMRA/BHQ-2 abasic DNA cleavage fluorescence; Potency, µM (highest dose often 65.8 µM), for the others: top-dose activity change, negative = inhibition, actives largely listed as inhibitors; AID 2517; P27695;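 further: plate controls were vehicle for no effect and reference inhibitor for full effect; nearly all actives have a fitted effect of over 55% in size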
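Activity was derived from the fluorescence gain between first and third kinetic reads (60 s intervals, ex 525/em 598 nm) after 50 nM THF-abasic TAMRA/BHQ-2 duplex was added to 0.75 nM APE1 preincubated 15 min with compound.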
* marks the source's active call; other numbers are inactive results; ? = inconclusive; / = no result shown; [ ] = dose if it differs, or a comment. The call rests on the fitted dose curve; in most records, active means well fitted curve in the direction sought with a large enough effect; inconclusive means small, poorly fitted or top-dose-only effect, or another doubt; inactive means no such curve, though single readings can be large; an effect the other way counts as inactive or inconclusive. Potency means the concentration at half of the fitted maximal effect.

SMILES	L3MBTL1 inh	Pol kappa inh	POLB inh	POLI inh	Pol eta inh	APE1 inh
CCCN1C(=O)/C(=C/c2c(N3CCNC(=O)C3CC(=O)OC)nc3c(C)cccn3c2=O)SC1=S (stereo not drawn)	3.3%	/	89.1µM*	/	/	11.0%
Cc1c(OCC(=O)NC(Cc2ccc(Cl)cc2)C(=O)O)ccc2c1oc(=O)c1ccccc12 (stereo not drawn)	/	-17.4%	-0.2%	4.7%	50.1µM*	3.9%
O=C(CNC(=O)Cc1ccccc1)N=Nc1c(O)[nH]c2ccccc12	/	4.0%	1.8%	62.4%	-9.9%	14.3%
Cc1ccc(-c2cn(CCN)c(-c3ccncc3)n2)cc1	-0.2%	-17.3%	/	31.6µM*	-1.1%	-26.0%
N/C(=N\OC(=O)c1cnn(-c2ccccc2)c1C(F)(F)F)c1ccc(C(F)(F)F)cc1	14.3%	-12.9%	-11.1%	125.4%	-10.9%	-2.3%
O=C(O)/C(=C\c1ccc(Br)cc1)c1ccc(S(=O)(=O)N2CCCCC2)s1	-29.8%	-9.8%	28.2µM*	?	?	-12.6%
COc1ccc(OC)c(C2=NS(=O)(=O)N(C)C(C(=O)NCc3ccco3)=C2)c1	/	0.0%	0.2%	15.8%	-2.2%	-4.1%
COc1ccc(N2CC(NC(=O)C3CC3)CC2=O)cc1 (stereo not drawn)	/	-11.7%[60.1 µM]	1.5%	-26.6%	1.9%	/
CN1C(=O)/C(=C/c2ccc(-c3ccccc3[N+](=O)[O-])o2)SC1=Nc1ccc(Cl)c(C(=O)O)c1	-27.4%	?	14.1µM*	?	20µM*	10.1%
O=C(NCCc1c[nH]c2ccccc12)c1ccc2nc[nH]c2c1	?	-21.7%	/	?	50.1µM*	22.3%
CCOc1cc(CNc2ccc(O)cc2)cc(Br)c1OCc1ccccc1F	15.8µM*	-4.3%	-13.8%	-101.2%	-24.4%	?
CCC(=O)Nc1ccc(C(=O)Cn2ncc(Cl)c(Cl)c2=O)cc1	-18.0%	?	?	?	?	-4.0%
CN1CCN(C2=CC3=CC(=C(C#N)C#N)CCC3CC2)CC1 (stereo not drawn)	/	-3.8%	0.0%	89.1µM*	-5.1%	-1.2%
O=C(O)CCN1C(=O)/C(=C/c2ccc(-c3nc4ccccc4s3)o2)SC1=S	-18.6%	?	25.1µM*	?	3.16µM*	-2.5%
C[C@H](CO)N1C[C@H](C)[C@H](CN(C)S(C)(=O)=O)OCc2cnnn2CCCC1=O	/	/	/	/	-20.2%	/
CN(C)C(CN=C1NS(=O)(=O)c2ccccc21)c1ccco1 (stereo not drawn)	-10.0%	-31.4%	?	79.4µM*	-19.7%	13.9%
Cc1cc(C)cc(OCc2nnc(SCC(=O)N3CCCCC3)o2)c1	/	-8.3%	89.0%	63.0%	-12.9%	26.9%
COc1ccc(S(=O)(=O)Nc2ccccc2)cc1	/	-3.7%	/	70.1%	0.0%	/
O=C(CSc1nc2sc3c(c2c(=O)n1-c1ccccc1)CCCC3)N/N=C/c1ccc(C(=O)O)cc1	/	?	?	39.8µM*	?	0.0%
COCCn1c(SCC(=O)NC2CC2)nc2ccccc21	3.2%	-13.9%	/	29.7%	-6.0%	8.7%
CCOC(=O)c1cc2c(=O)n3ccccc3nc2n(Cc2ccco2)c1=NC(=O)c1ccccc1Br	/	89.1µM*	?	14.1µM*	?	/
C#CCOCCOCCOCCNc1nc(N2CCN(C(=O)C(Cc3cc4ccccc4[nH]3)n3cc(C(N)Cc4ccc(O)cc4)nn3)CC2)nc(N2CCN(C(=O)C(CCC(=O)O)n3cc(C(N)C(C)CC)nn3)CC2)n1 (stereo not drawn)	25.1µM*	-7.2%	/	?	-5.2%	5.0%
COCCn1cnc2c(c1=O)c1nc3ccccc3nc1n2/N=C/c1ccco1	6.9%	9.2%	26.2%	11.5%	34.4%	19.2%
O=S(=O)(NC1=NCCCCC1)c1ccc2sc(NS(=O)(=O)c3ccc4ccccc4c3)nc2c1	/	-20.3%	1.3%	11.2µM*	?	18.2%
Cc1ccc(S(=O)(=O)N2CCCCC2)cc1NC(=O)Cn1ncc(Cl)c(Cl)c1=O	-4.1%	3.7%	/	?	56.2µM*	-15.7%
SMILES	L3MBTL1 inh	Pol kappa inh	POLB inh	POLI inh	Pol eta inh	APE1 inh
Oc1c(Cl)cc(CN2CCCCC2)c2cccnc12	/	/	15.3%	/	/	26.2%
CCCCCCCCCCCCOC(=O)N1CCN(/[N+]([O-])=N/Oc2ccc([N+](=O)[O-])cc2[N+](C)=O)CC1	/	2.7%	/	35.0%	/	/
CCCC[C@@H]1C[C@H]1C(NC(=O)c1ccco1)c1ccc(Cl)cc1 (stereo partly drawn)	/	/	/	/	/	-9.9%
CCCCNC(=O)c1ccc2c(c1)NC(=O)C(CS(=O)(=O)Cc1cccc(C)c1)N2 (stereo not drawn)	/	-4.4%	28.2µM*	8.3%	?	/
CC(C)(C)n1ncc2c(=O)n(Cc3cccc(Cl)c3Cl)cnc21	/	-15.8%	/	19.9%	/	19.9%
CCOC(=O)c1ccc(NC(=O)Nc2cccc(C)n2)cc1	-2.4%	-1.0%	1.0%	-14.5%	-6.5%	-0.1%
C[C@@H](O)[C@@H]1C(=O)N2C(C(=O)O)=C([C@H]3CCCO3)S[C@H]12	/	0.6%[19.4 µM]	/	/	/	/
Cc1cc(C)c2nc(-c3ccccn3)cc(C(=O)NCc3ccco3)c2c1	/	?	39.8µM*	?	?	?
Cc1nc2c(C)c(C)c(C)c(C)c2nc1C	6.8%	-2.7%	8.1%	58.2%	-18.9%	-3.7%
O=C1NC(=Nc2ccccc2)S/C1=C/c1cccs1	/	-1.6%	31.6µM*	?	6.2%	?
Nc1nc2[nH]cc(CCc3ccc(C(=O)N[C@@H](CCC(=O)O)C(=O)O)cc3)c2c(=O)[nH]1	/	?	/	13.5%	/	/
COC1=C/C(=C/c2c(N)n3nc(CC(=O)N4CCCC4)sc3nc2=O)C=CC1=O	/	?	-0.9%	?	-4.5%	59.7%
Cc1ccc(-c2nc(SCC(=O)N(C)c3c(N)n(Cc4ccccc4)c(=O)[nH]c3=O)n[nH]2)cc1	/	-3.5%	89.1µM*	31.3%	-23.1%	1.0%
Cc1cccc(-n2c(O)c(C=Nc3ccccc3O)c3ccccc3c2=O)n1	-12.4%	?	-32.4%	?	44.7µM*	?
O=C(Cc1ccc(NC(=O)C2CCN(C(=O)CCc3ccccc3)CC2)cc1)Nc1ccc(C(=O)N2CCOCC2)cc1	/	3.5%	/	25.3%	-17.0%	/
NS(=O)(=O)c1ccc(NC(=O)c2cnn3c2NC(=C2CC2)C=C3C(F)F)cc1	/	-35.4%	/	?	/	/
COc1cccc(N2CC(C(=O)Nc3nnc(SCC(=O)NC4CCCC4)s3)CC2=O)c1 (stereo not drawn)	/	-12.6%	-7.1%	?	?	29.0%
COC(=O)c1ccccc1-c1ccc(C(c2c(C)[nH][nH]c2=O)c2c(C)[nH][nH]c2=O)o1	4.2%	-7.1%	8.8%	7.94µM*	?	2.2%
CCc1ccc(S(=O)(=O)/N=C2\C=C(NS(=O)(=O)c3ccccc3)C(=O)c3ccccc32)cc1	/	-27.2%	?	?	89.1µM*	-9.7%
